# About 75 (2%) of roughly 3,200 compounds showed an effect of 50% or more. For the sample, strong results were picked, then their nearest neighbours and some compounds at random.
# System: T1, S. aureus MSSA476
# T1 construct: MSSA476
# Design: species or system S. aureus MSSA476 (TSB) or V. cholerae SAD30 (LB); 384-well bacterial growth screen at 25 uM, OD600 relative to DMSO control
# Settings: relative growth, OD600, TSB; 25 µM; inhibitor
row,SMILES,% of control remaining
1,"Cc1cccc(N(Cc2ccccc2)C(=O)CCl)c1 [6-O07, N-benzyl-2-chloro-N-(3-methylphenyl)acetamide]",98%
2,"C=CC(=O)N1CCC(c2ncc(C(=O)O)o2)CC1 [2-G19, 2-[1-(prop-2-enoyl)piperidin-4-yl]-1,3-oxazole-5-carboxylic acid]",116.275%
3,O=C(CCl)c1cn(-c2ccc(F)cc2)nn1 [10-F05],0%
4,"CCOc1ccccc1NC(=O)C(C)Cl (stereo not shown) [6-M10, 2-chloro-N-(2-ethoxyphenyl)propanamide]",106.195%
5,"N#CC(C(=O)CCl)=C1NC(=O)c2ccccc2N1 [10-P14, 4-chloro-3-oxo-2-(4-oxo-1,2,3,4-tetrahydroquinazolin-2-ylidene)butanenitrile]",93.75%
6,"O=C(CCl)Nc1ccc(Oc2ccccc2)cc1 [4-J09, 2-chloro-N-(4-phenoxyphenyl)acetamide]",73.5588%
7,"N#CC(C(=O)CCl)=C1Nc2ccccc2S1 [10-J04, 4-chloro-2-(2,3-dihydro-1,3-benzothiazol-2-ylidene)-3-oxobutanenitrile]",43.75%
8,"CN(C)S(=O)(=O)c1ccc(Cl)c(NC(=O)CCl)c1 [6-H12, 2-chloro-N-[2-chloro-5-(dimethylsulfamoyl)phenyl]acetamide]",88.439%
9,"C=CC(=O)Nc1cc(NC(=O)c2ccc([N+](=O)[O-])o2)ccc1F [3-J04, N-[4-fluoro-3-(prop-2-enamido)phenyl]-5-nitrofuran-2-carboxamide]",-4.528%
10,"Cc1cc(C(=O)CCl)c(C)n1-c1ccc(Cl)cc1 [10-H18, 2-chloro-1-[1-(4-chlorophenyl)-2,5-dimethyl-1H-pyrrol-3-yl]ethan-1-one]",-0.625%
11,"Cc1cc(C(=O)CCl)c(C)n1-c1ccc(OC(F)(F)F)cc1 [10-G04, 2-chloro-1-{2,5-dimethyl-1-[4-(trifluoromethoxy)phenyl]-1H-pyrrol-3-yl}ethan-1-one]",115.313%
12,"CCCc1ccc(C(=O)CCl)cc1 [10-C04, 2-chloro-1-(4-propylphenyl)ethan-1-one]",134.375%
13,"NS(=O)(=O)c1ccc(CNC(=O)CCl)cc1 [4-P12, 2-chloro-N-[(4-sulfamoylphenyl)methyl]acetamide]",97.1891%
14,"C=CC(=O)N(CC)CC(=O)N1CCCC1c1cn(C)nc1C (stereo not shown) [2-N12, N-{2-[2-(1,3-dimethyl-1H-pyrazol-4-yl)pyrrolidin-1-yl]-2-oxoethyl}-N-ethylprop-2-enamide]",110.009%
15,"C=CC(=O)N1C[C@H](NC(C)=O)[C@@H](c2ccnn2C)C1 (racemic) [2-M16, rac-N-[(3R,4S)-4-(1-methyl-1H-pyrazol-5-yl)-1-(prop-2-enoyl)pyrrolidin-3-yl]acetamide]",90.5135%
16,"Cc1cc(C(=O)CCl)c(C)n1-c1ccc(S(N)(=O)=O)cc1 [10-N14, 4-[3-(2-chloroacetyl)-2,5-dimethyl-1H-pyrrol-1-yl]benzene-1-sulfonamide]",121.875%
17,"C=CC(=O)Nc1cc(-c2ccco2)nn1C(C)(C)C [1-K19, N-[1-tert-butyl-3-(furan-2-yl)-1H-pyrazol-5-yl]prop-2-enamide]",129.407%
18,"Cc1cc(C(=O)CCl)c(C)n1Cc1cccs1 [10-D03, 2-chloro-1-{2,5-dimethyl-1-[(thiophen-2-yl)methyl]-1H-pyrrol-3-yl}ethan-1-one]",122.5%
19,"O=C(CCl)c1cn(-c2cccc(C(F)(F)F)c2)nn1 [10-C09, 2-chloro-1-{1-[3-(trifluoromethyl)phenyl]-1H-1,2,3-triazol-4-yl}ethan-1-one]",-0.3125%
20,"COCC(C)NC(=O)C(C#N)=Cc1cccc(F)c1F (stereo not shown) [9-F09, 2-cyano-3-(2,3-difluorophenyl)-N-(1-methoxypropan-2-yl)prop-2-enamide]",101.873%
21,"O=C(CCl)N1N=C(c2ccco2)CC1c1cccc(Cl)c1 (stereo not drawn) [5-M17, 2-chloro-1-[5-(3-chlorophenyl)-3-(furan-2-yl)-4,5-dihydro-1H-pyrazol-1-yl]ethan-1-one]",81.9672%
22,"N#CC(=Cc1c(F)cccc1F)C(=O)NCCc1ccccc1 [8-D18, 2-cyano-3-(2,6-difluorophenyl)-N-(2-phenylethyl)prop-2-enamide]",118.174%
23,"CCOC(=O)c1ccc(NC(=O)CCl)cc1 [4-E17, ethyl 4-(2-chloroacetamido)benzoate]",118.152%
24,"Cc1nn(-c2ccccc2)c(C)c1CN(C)C(=O)CCl [7-B03, 2-chloro-N-[(3,5-dimethyl-1-phenyl-1H-pyrazol-4-yl)methyl]-N-methylacetamide]",93.5636%
25,"CC(C)Oc1ccccc1C=C(C#N)C(=O)Nc1ccc(Cl)cc1 [9-L20, N-(4-chlorophenyl)-2-cyano-3-[2-(propan-2-yloxy)phenyl]prop-2-enamide]",108.464%

row,SMILES,% of control remaining
1,"Cc1cc(-n2c(C)cc(C(=O)CCl)c2C)no1 [10-C18, 2-chloro-1-[2,5-dimethyl-1-(5-methyl-1,2-oxazol-3-yl)-1H-pyrrol-3-yl]ethan-1-one]",123.125%
2,"N#Cc1c(NC(=O)CCl)oc(-c2cccs2)c1-c1cccs1 [6-I09, 2-chloro-N-[3-cyano-4,5-bis(thiophen-2-yl)furan-2-yl]acetamide]",37.9024%
3,"C=CC(=O)NC(Cc1ccccc1)c1ccccn1 (stereo not drawn) [2-K14, N-[2-phenyl-1-(pyridin-2-yl)ethyl]prop-2-enamide]",109.312%
4,"O=C(CCl)c1ccc2c(c1)CCN(C(=O)C(F)(F)F)C2 [10-E09, 1-[6-(2-chloroacetyl)-1,2,3,4-tetrahydroisoquinolin-2-yl]-2,2,2-trifluoroethan-1-one]",20.625%
5,"CC(Cl)C(=O)Nc1sc2c(c1C#N)CCCCC2 (stereo not drawn) [5-B20, 2-chloro-N-{3-cyano-4H,5H,6H,7H,8H-cyclohepta[b]thiophen-2-yl}propanamide]",104.918%
6,"O=C(CCl)c1ccc(Cl)c(Cl)c1 [10-L16, 2-chloro-1-(3,4-dichlorophenyl)ethan-1-one]",5%
7,"COc1cc(NC(=O)CCl)cc(OC)c1 [4-G09, 2-chloro-N-(3,5-dimethoxyphenyl)acetamide]",119.295%
8,"O=C1C=CC(=O)N1c1ccc(OC(F)(F)F)cc1 [10-J19, 1-[4-(trifluoromethoxy)phenyl]-2,5-dihydro-1H-pyrrole-2,5-dione]",5.9375%
9,"C=CC(=O)NC12CC3(C)CC(C)(CC(O)(C3)C1)C2 [1-K17, N-(3-hydroxy-5,7-dimethyladamantan-1-yl)prop-2-enamide]",111.473%
10,Cc1cccc(-n2cc(C(=O)CCl)nn2)c1 [10-L07],0%
11,"Cl.O=C(CCl)c1ccncc1 [10-M09, 2-chloro-1-(pyridin-4-yl)ethan-1-one hydrochloride]",111.875%
12,"C=CC(=O)N(C)c1ccccc1C(=O)NC [2-O18, N-methyl-2-(N-methylprop-2-enamido)benzamide]",115.231%
13,"CCN1C(=O)CC[C@H](CNC(=O)C(C)Cl)[C@H]1c1cnn(C)c1 (mixture of isomers) [6-L13, rac-2-chloro-N-{[(2R,3S)-1-ethyl-2-(1-methyl-1H-pyrazol-4-yl)-6-oxopiperidin-3-yl]methyl}propanamide]",89.122%
14,"CN(C(=O)CCl)C(c1ccc(Cl)cc1)C(F)(F)F (stereo not shown) [7-J16, 2-chloro-N-[1-(4-chlorophenyl)-2,2,2-trifluoroethyl]-N-methylacetamide]",101.413%
15,"CCOc1ccc(N2C(=O)C=CC2=O)cc1 [10-A14, 1-(4-ethoxyphenyl)-2,5-dihydro-1H-pyrrole-2,5-dione]",141.563%
16,"CC1CCN(C(=O)CCl)c2cc(Cl)ccc2S1 (stereo not drawn) [4-G16, 2-chloro-1-(7-chloro-2-methyl-2,3,4,5-tetrahydro-1,5-benzothiazepin-5-yl)ethan-1-one]",93.3778%
17,"CC(=O)c1ccccc1NC(=O)C(C)Cl (stereo not shown) [5-O19, N-(2-acetylphenyl)-2-chloropropanamide]",103.825%
18,"O=C(CCl)NCC(=O)Nc1nccs1 [5-G22, 2-chloro-N-{[(1,3-thiazol-2-yl)carbamoyl]methyl}acetamide]",86.3388%
19,"O=C(CCl)N(Cc1ccccc1)c1ccccc1 [4-G13, N-benzyl-2-chloro-N-phenylacetamide]",77.7513%
20,"O=C(CCl)Nc1c(Cl)cccc1C(F)(F)F [5-B04, 2-chloro-N-[2-chloro-6-(trifluoromethyl)phenyl]acetamide]",82.3315%
21,"Cc1cc(C(=O)CCl)c(C)n1-c1ccc2c(c1)OCO2 [10-K14, 1-[1-(1,3-dioxaindan-5-yl)-2,5-dimethyl-1H-pyrrol-3-yl]-2-chloroethan-1-one]",139.375%
22,"N#CC(=Cc1cccc(F)c1)C(=O)Nc1cc(Cl)ccc1Cl [9-P03, 2-cyano-N-(2,5-dichlorophenyl)-3-(3-fluorophenyl)prop-2-enamide]",107.865%
23,"COc1ccccc1NC(=O)C(C#N)=Cc1ccc(C)s1 [8-B15, 2-cyano-N-(2-methoxyphenyl)-3-(5-methylthiophen-2-yl)prop-2-enamide]",118.838%
24,"O=C1C=CC(=O)N1c1ccc(OC(F)F)cc1 [10-P11, 1-[4-(difluoromethoxy)phenyl]-2,5-dihydro-1H-pyrrole-2,5-dione]",110.313%

# From PMC11995724, “Antibiotic target discovery by integrated phenotypic and activity-based profiling of electrophilic fragments” (Cell chemical biology, 2025)
